Assay results as given in the supplement of paper PMC13380429.
Counter-ions that a name gives are not always drawn.

Test system: Vero E6 infected with SARS-CoV-2
Assay: inhibition of SARS-CoV-2 cytopathic effect; higher = more antiviral protection, active = above 15
Details: 48 h

Measured: inhibition of SARS-CoV-2 cytopathic effect

O=c1[nH]c(=O)n([C@H]2C[C@H](O)[C@@H](CO)O2)cc1I [idoxuridine]
inactive: 1 nM 1.04% | 8.33 nM -1.19% | 100 nM 2.65% | 833.33 nM -0.31% | 10000 nM -2.33%

Cc1ncc(-c2csc(N=C(N)N)n2)[nH]1 [zaltidine]
inactive: 1 nM 2.21% | 8.33 nM -0.85% | 100 nM -3.06% | 833.33 nM -1.56% | 10000 nM -0.54%

CC(C)NC(=O)COc1cccc(-c2nc(Nc3ccc4[nH]ncc4c3)c3ccccc3n2)c1
inactive: 1 nM -1.49% | 8.33 nM -1.42% | 100 nM 0.74% | 833.33 nM 1.37% | 10000 nM 1.49%

CNS(=O)(=O)Nc1nccc(Cc2c(C)c3ccc(Oc4ncccn4)cc3oc2=O)c1F
inactive: 1 nM -0.25% | 8.33 nM -3.18% | 100 nM -10.4% | 833.33 nM -17.5% | 10000 nM -15.7%

Cc1cc(C(C)(C)C)cc(C)c1CC1=NCCN1 [xylometazoline]
inactive: 1 nM -7.36% | 8.33 nM -8.77% | 100 nM -5.88% | 833.33 nM -7.35% | 10000 nM -6.68%

CC(C)(C)c1cc(C=C(C#N)C#N)cc(Br)c1O
inactive: 1 nM 0.94% | 8.33 nM -0.19% | 100 nM 0.29% | 833.33 nM -1.48% | 10000 nM 4.93%

Clc1ccc2c(c1)N=C(N1CCNCC1)c1ccccc1N2 [desmethylclozapine]
inactive: 1 nM 1.9% | 8.33 nM 0.8% | 100 nM 0.19% | 833.33 nM 2.8% | 10000 nM -4.43%

Clc1ccccc1CN1CCc2sccc2C1 [ticlopidine]
inactive: 1 nM -1.31% | 8.33 nM -0.14% | 100 nM 0.36% | 833.33 nM 1.94% | 10000 nM -1.5%

CNCCc1cnc[nH]1 [N-alpha-methylhistamine-dihydrochloride]
inactive: 1 nM 0.16% | 8.33 nM 2.71% | 100 nM 2.12% | 833.33 nM -0.59% | 10000 nM 1.37%

C[C@@H]1CC[C@@]2(OC1)O[C@H]1C[C@H]3[C@@H]4CC=C5C[C@@H](O[C@@H]6O[C@H](CO)[C@@H](O[C@@H]7O[C@@H](C)[C@H](O)[C@@H](O)[C@H]7O)[C@H](O)[C@H]6O[C@@H]6O[C@@H](C)[C@H](O)[C@@H](O)[C@H]6O)CC[C@]5(C)[C@H]4CC[C@]3(C)[C@H]1[C@@H]2C [dioscin]
inactive: 1 nM -2.63% | 8.33 nM 0.88% | 100 nM -2.63% | 833.33 nM 0.22% | 10000 nM -12.2%

CC(C)(C)c1cc(C(=O)/C(C#N)=N/Nc2cccc(Cl)c2)no1
inactive: 1 nM 1.62% | 8.33 nM -1.2% | 100 nM -0.43% | 833.33 nM 2.18% | 10000 nM 11.6%

CC(C)S(=O)(=O)NC[C@H](C)c1ccc(-c2ccc(CCNS(C)(=O)=O)cc2)cc1 [mibampator]
inactive: 1 nM -0.11% | 8.33 nM -1.29% | 100 nM -1.07% | 833.33 nM 1.62% | 10000 nM 4.07%

C[C@@H]1C/C=C/C=C/C=C/C=C/[C@H](O[C@@H]2O[C@H](C)[C@@H](O)[C@H](N)[C@@H]2O)C[C@@H]2O[C@](O)(C[C@@H](O)C[C@H]3O[C@@H]3/C=C/C(=O)O1)C[C@H](O)[C@H]2C(=O)O [natamycin]
inactive: 1 nM 2.57% | 8.33 nM -0.49% | 100 nM -2.28% | 833.33 nM -6.12% | 10000 nM -4.75%

NCC(=O)CCC(=O)O [5-aminolevulinic-acid]
inactive: 1 nM 1.18% | 8.33 nM 1.35% | 100 nM -3.53% | 833.33 nM -0.73% | 10000 nM 0.28%

C#C[C@]1(OC(C)=O)CC[C@H]2[C@@H]3CCC4=CC(=NO)CC[C@@H]4[C@H]3CC[C@@]21CC (mixture of isomers) [norgestimate]
inactive: 1 nM -3.21% | 8.33 nM 0.96% | 100 nM 1.62% | 833.33 nM -2.37% | 10000 nM -3.22%

Cc1cc(/C=C2\SC(=O)N(c3ccccc3)C2=O)c(C)n1-c1cccnc1
inactive: 1 nM 2.97% | 8.33 nM -0.28% | 100 nM 1.31% | 833.33 nM 1.52% | 10000 nM 2.29%

CC(=O)O[C@H]1C[C@@]2(C)[C@@H](C[C@@H](O)[C@H]3[C@@]4(C)CC[C@@H](O)[C@@H](C)[C@@H]4CC[C@@]32C)/C1=C(\CCC=C(C)C)C(=O)O [fusidic-acid]
inactive: 1 nM -0.53% | 8.33 nM 0.07% | 100 nM -1.13% | 833.33 nM -8.51% | 10000 nM -1.02%
